From PubChem BioAssay come the findings set out here.

Potency and affinity values are given separately. Activity calls are given as the source filed them.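 Rule for the calls: active = signal drop whose fitted half-maximal concentration is at most twice the top valid dose, in every test run; inconclusive = mixed calls across runs, poor fit, or flat 30 to 70% inhibition; inactive = wrong direction, flat within 30%, or potency beyond limit.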

A short description of the assay: cytotoxicity in PAX8-dependent RMG-1 cells, dose response, cell-based, cherry-pick (AID 687029).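 Note: cells exposed to compound for 96 hours.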 Conditions: RMG-1 viability, CellTiterGlo ATP luminescence, 96 h; series mostly up to 35 µM. (Cellular ATP, detected with luciferase, serves as a proxy for viable cell number.)
Take `O=S(=O)(Nc1cccc(-c2cn3cccnc3n2)c1)c1ccc(Cl)cc1`: the call was inactive.

In the case of `C=C1C(=O)O[C@@H]2[C@H]1[C@@H](OC(=O)/C(C)=C/C)C/C(C)=C\C(=O)/C=C(\C)[C@@H]2O`, the outcome was inactive.

As for `CN1CC(=O)N2C(c3ccc(Cl)cc3)c3[nH]c4ccccc4c3C[C@H]2C1=O` (stereo not given in full), the compound was classed as inactive.

Consider `CCCCn1c(N)c(N(CCC(C)C)C(=O)COC(=O)c2ccc([N+](=O)[O-])s2)c(=O)[nH]c1=O`, for which the call was inactive.

As for `COc1cccc(-c2cnc3c(NC=O)cc(-c4ccc(OC)cc4OC)cn23)c1`, the outcome was inactive.

In the case of `O=C(Nc1ccccc1)Nc1cc(OCC(F)(F)F)cc(OCC(F)(F)F)c1`, the outcome was inactive.

As for `C[C@H](NC(=O)c1ccco1)C(=O)Nc1cccc([N+](=O)[O-])c1`, the compound was called inactive.

Regarding `O=S(=O)(Nc1cc(Sc2ncn[nH]2)c(O)c2ccccc12)c1ccccc1`, the outcome was inactive.

Regarding `CCCCCc1cc(=O)oc2c(C(CCN3CCCCC3)c3ccc4c(c3)OCO4)c(OC)cc(OC)c12` (stereo not given), the compound was classed as inactive.

In the case of `O=C(Cn1ncc(Cl)c(Cl)c1=O)NC(=O)NC1CCCCC1`, the result was inactive.

Regarding `COC(=O)[C@@]12C[C@@H](CC(=O)N3CCN(C(=O)c4ccco4)CC3)C(=O)N(Cc3ccccc3)C1=CCC(C)(C)C2`, the compound was classed as inactive.

Turning to `C=C1CC(COc2ccc3c(C)c(Cl)c(=O)oc3c2)(c2ccccc2)OC1=O` (stereo not given), the result was inactive.

Consider `Cn1nnnc1Sc1ncnc2scc(-c3ccc(Br)cc3)c12`, for which the outcome was inactive.

Turning to `CC(/C=C1\SC(=O)N(CC(=O)Nc2ccc(O)cc2)C1=O)=C\c1ccccc1`, the compound was called inactive.

With `COC(=O)[C@]12CCCCC=C1N(Cc1cccc3ccccc13)C(=O)[C@H](CC(=O)N1CCN(C(=O)c3ccco3)CC1)C2`, the result was inactive.

For the compound `COc1ccc(/C=C2\CN(Cc3ccccc3)C/C(=C\c3ccc(OC)c(O)c3)C2=O)cc1O`, the outcome was inactive.

Take `O[C@@H]1[C@@H](O)C=C2CCN3Cc4cc5c(cc4[C@H]1C23)OCO5` (stereo not given in full): the compound was called inactive.

Consider `CC(C1CC1)N(Cc1ccccc1)C(=S)Nc1cccc(C(F)(F)F)c1` (stereo not given), for which the call was inactive.

For the compound `CCOC(=O)C1=CN(Cc2cccc(-c3cccnc3)c2)S(=O)(=O)N(C)C1C` (stereo not given), the compound was called inactive.

Turning to `COC1C(CO)OC(n2c3c(Cl)cccc3c3c4c(c5c6cccc(Cl)c6[nH]c5c32)C(=O)NC4=O)C(O)C1O` (stereo not given), the compound was classed as inactive.

With `C=C1C(=O)[C@]23C[C@H]1CC[C@H]2[C@]1(C)[C@@H](OC(C)=O)CC[C@@](C)(C(=O)O)[C@H]1C[C@@H]3O`, the compound was classed as inactive.

With `CN1C(=O)/C(=C\C(=O)c2cccs2)c2ccccc21`, the result was inactive.

For `CCn1c2ccccc2c2cc(NC(=O)c3cc(OC)cc(OC)c3)ccc21`, the compound was classed as inactive.

Consider `Cc1cccc(CS(=O)(=O)c2ncc(Cl)c(C(=O)Nc3ccc(F)cc3)n2)c1`, for which the compound was called inactive.

Turning to `COc1cccc(-c2nc(CS(=O)(=O)CC(=O)NCCCN3CC(C)CC(C)C3)c(C)o2)c1` (stereo not given), the compound was called inactive.

In the case of `CCOC(=O)/C=C/C(=O)Nc1cc(S(=O)(=O)Nc2ccc(OC)cc2)ccc1N1CCOCC1`, the result was inactive.

Regarding `Cc1ccc(NC(=O)/C=C/c2ccc([N+](=O)[O-])s2)c(C)c1`, the outcome was inactive.

For the compound `CN=c1scc(-c2cccs2)n1/N=C/c1ccccc1O`, the result was inactive.

`COc1cc2c(c(OC)c1OC)-c1ccc(OC)c(=O)cc1C(NC(C)=O)CC2` (stereo not given): the outcome was inactive.

As for `C=C1C(=O)[C@@]23[C@H](O)C[C@@H]4C(C)(C)CC[C@H](O)[C@]4(C)[C@@H]2C[C@H](O)[C@@H]1[C@H]3O`, the outcome was inactive.

With `Cc1ccc2nc(NNC(=O)c3ccc(S(=O)(=O)N4CCc5ccccc5C4)cc3)sc2c1`, the result was inactive.

Regarding `COc1cccc2c1C(=O)c1c(O)c3c(c(O)c1C2=O)CC(O)(C(C)=NNC(=O)c1ccc(Cl)c(Cl)c1)CC3OC1CC(N)C(O)C(C)O1` (stereo not given), the outcome was inactive.

Regarding `CC[C@]1(O)C[C@@H]2CN(CCc3c([nH]c4ccccc34)[C@@](C(=O)OC)(c3cc4c(cc3OC)N(C)[C@H]3[C@@](O)(C(=O)OC)[C@H](OC(C)=O)[C@]5(CC)C=CCN6CC[C@]43[C@@H]65)C2)C1`, the call was inactive.

Turning to `COc1cccc2c1C(=O)c1c(O)c3c(c(O)c1C2=O)C[C@](O)(C(C)=O)C[C@H]3O[C@@H]1C[C@@H](N)[C@@H](O)[C@@H](C)O1`, the compound was classed as inactive.

Regarding `O=C1[C@@H]2Cc3c([nH]c4ccccc34)C(c3cccc(Br)c3)N2C(=O)CN1C1CCN(Cc2ccccc2)CC1` (stereo not given in full), the call was inactive.

For `CC(C)C(=O)N1CCN(c2ccc(NC(=O)c3ccc([N+](=O)[O-])o3)cc2Cl)CC1`, the result was inactive.

`COc1ccc(CC2C(=O)NC(C)C(=O)N(C)C3Cc4ccc(cc4)Oc4cc(ccc4O)CC(C(=O)NC(C)C(=O)NC(C)C(=O)N2C)N(C)C3=O)cc1` (stereo not given): the result was inactive.

Turning to `CCCCCc1c(-c2ccccc2OC)ncn1CCc1ccccc1OC`, the result was inactive.

As to `N#Cc1ccc(-c2ccc([C@@H]3[C@@H]4CN(S(=O)(=O)c5ccc(-c6ccccc6)cc5)C[C@H]3N4)cc2)cc1`, the compound was called inactive.

Consider `S=C1SCN(Cc2cccnc2)CN1Cc1cccnc1`, for which the outcome was inactive.
